HCMV inh: qHTS Assay for inhibitors of the human cytomegalovirus (HCMV) | activity change, negative = inhibition, % at 57.5 µM | HFF cells, HCMV-luciferase reporter, 72 h; stronger effect = lower value | AID 1259415, 2018 | 410,000 compounds, 4.5% hits; in the data active means activity change below about -60%; inconclusive means no clear call, values can overlap the other calls; inactive means above about -39%
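Two compound doses tested in HFFs infected with HCMV-luciferase, MOI 1 PFU/cell, 72 h at 37C. Lysate luminescence read with OneGlo; data normalized against buffer-only and 10uM Salinomycin inhibitor controls.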
LASV entry inh: qHTS for Inhibitors of binding or entry into cells for Lassa Virus; AID 540256, 2011; Potency, µM (highest dose often 37.9 µM), without a hit: top-dose activity change, negative = inhibition, hits mostly inhibitors; Lassa virus pseudotype entry inhibition, cell reporter; 300,000 compounds, 1.2% hits; calls by dose curve; tested in HEK293 cells; further: potency means the concentration at half of the fitted maximal effect; nearly all actives have a fitted effect of over 50% in size
Marburg entry inh: qHTS for inhibitors of binding or entry into cells for Marburg Virus; AID 540276, 2011; Marburg virus pseudotyped entry inhibition, cell reporter; 300,000 compounds, 1.8% hits; Potency, µM (top dose mostly 37.8 µM), for the others: top-dose activity change, negative = inhibition, most hits filed as inhibitors; calls by dose curve; tested in HEK293 cells; further: potency means the concentration at half of the fitted maximal effect
FMDV inh: High Throughput Screening for Foot and Mouth Disease Virus Antivirals; FMDV antiviral cell-based qHTS; Potency, µM (titrated, usually from 57.9 µM), for inactives: top-dose activity change, negative = inhibition, usual class: inhibitors; 410,000 compounds, 1.2% hits; AID 1159524, 2015; calls by dose curve; tested in HEK293T cells; further: read-out not given here; potency means the concentration at half of the fitted maximal effect; nearly all actives have a fitted effect of over 45% in size
Active calls of the source: *; ! = repeats disagree; [ ] = another dose, or the depositor's remark. Most compounds without a hit are left out; they make up all but 6.2% or so of the library. On the % scale 0 is the no-effect control and ±100 the full control effect.

Screening O=C(CSc1nccn1-c1ccc(F)cc1)Nc1ccc2c(c1)OCO2 returned HCMV inh inconclusive, LASV entry inh -1.1%, Marburg entry inh -21.3% and FMDV inh -24.9%.
For Cn1cc(-c2cc3cnc(Nc4cccc(NS(C)(=O)=O)c4)cc3n2Cc2ccccc2)cn1 the results were HCMV inh -87.7*.
For CC(C)OCC(O)CN1CCN(CCN2C(=O)c3cccc4cccc(c34)C2=O)CC1 (stereo unspecified) the results were HCMV inh -30.2 and FMDV inh -17.7%.
Screening COc1cccc(-c2nn(-c3ccccc3)cc2C(=O)n2nnc3ccccc32)c1 returned HCMV inh 34.9, LASV entry inh -0.5%, Marburg entry inh 10.8% and FMDV inh 39.8µM*.
COc1cccc(CC(=O)Nc2c(C(=O)N3CCN(c4ccccc4)CC3)oc3ccccc23)c1 was read as HCMV inh -9.7, LASV entry inh 19.6%[46.1 µM], Marburg entry inh -9.7%[46.1 µM] and FMDV inh 48.4%.
For CCCc1nc(N2CCCC2)c(C#N)c2c1CCCC2 the results were HCMV inh -12.5, LASV entry inh 7.7%, Marburg entry inh -2.9% and FMDV inh 1.0%.
Cn1c(=O)c2sccc2n2c(CCCC(=O)Nc3ccc(F)c(F)c3)nnc12 was read as HCMV inh -5.7, LASV entry inh -9.2%[46.1 µM], Marburg entry inh -4.7%[46.1 µM] and FMDV inh -28.7%.
O=C(c1cn(-c2ccccc2)nc1-c1ccccc1)n1nnc2ccccc21 was read as HCMV inh -23.1, LASV entry inh 4.0%, Marburg entry inh 3.5% and FMDV inh inconclusive.
`O=C(CN1CCN(c2ccccc2)CC1)Nc1ccccc1Cl` gave HCMV inh -33.3 and FMDV inh -20.0%.
Screening CCOC(=O)C1=C[C@@H](C(C)(C)C)N(S(=O)(=O)c2ccc(C)cc2)[C@H]1c1cccc(Cl)c1 returned HCMV inh -87.9* and FMDV inh -52.0%.
Cc1cccc(NC(=O)Nc2nnc(N3CCCC3)s2)c1 was read as HCMV inh 20.0, LASV entry inh -20.1%[46.1 µM], Marburg entry inh inconclusive and FMDV inh 48.4%.
`Cc1ccc(-n2c3nc(=O)[nH]c(=O)c-3cc3cc([N+](=O)[O-])ccc32)cc1C` gave HCMV inh -98.6*, LASV entry inh inconclusive, Marburg entry inh inconclusive and FMDV inh 28.2µM*.
Screening Cc1noc2ncnc(Sc3c(Cl)cccc3Cl)c12 returned HCMV inh 15.5, LASV entry inh -26.7%, Marburg entry inh inconclusive and FMDV inh inconclusive.
For CN1C(=O)c2ccccc2Sc2ccc(NC(=O)COc3ccccc3)cc21 the results were HCMV inh -63.5*, LASV entry inh inconclusive and FMDV inh -22.6%.
Screening COc1ccc(S(=O)(=O)N2CC3CC(C2)c2cccc(=O)n2C3)cc1 (stereo unspecified) returned HCMV inh -65.2*, LASV entry inh -9.4%, Marburg entry inh -26.2%[46.1 µM] and FMDV inh -1.7%.
C1CCC(N=C(NC23CC4CC(CC(C4)C2)C3)N2CCOCC2)CC1 was read as LASV entry inh -33.2%, Marburg entry inh 10µM* and FMDV inh -23.5%.
Screening CC(=O)c1cccc(NS(=O)(=O)c2c(C)nc3sc(C)cn3c2=O)c1 returned HCMV inh -10.9, LASV entry inh -19.3%[46.1 µM] and FMDV inh -21.1%.
COCCOC1CCN(C(=O)c2cc(COc3ccc(-n4cncn4)cc3)on2)CC1 was read as HCMV inh 25.1, LASV entry inh -16.9%, Marburg entry inh 1.8% and FMDV inh -22.8%.
For Nc1nc(Cl)nc2c1ncn2[C@@H]1O[C@H](COP(=O)(O)OP(=O)(O)OP(=O)(O)O)[C@@H](O)[C@H]1O the results were LASV entry inh -17.7% and Marburg entry inh -25.8%.
`O=C(CCN1CCOCC1)NC12CC3CC(CC(C3)C1)C2` gave HCMV inh 34.3 and FMDV inh 8.6%.
`COc1ccccc1/C=C/C=N/Nc1cccc(C(=O)O)c1` gave HCMV inh 116.1, LASV entry inh 5.01µM*, Marburg entry inh inconclusive and FMDV inh -31.9%.
For Cc1sc2ncnc(N3CCN(S(=O)(=O)c4ccccc4)CC3)c2c1C the results were LASV entry inh -12.2%, Marburg entry inh -9.4% and FMDV inh 20µM*.
For O=c1[nH]ccc2c([N+](=O)[O-])cccc12 the results were HCMV inh 7.3 and FMDV inh 10.9%.
Screening CCN(c1cccc(C(F)(F)F)c1)S(=O)(=O)c1ccc2c(c1)CCN2C(=O)C1CC1 returned HCMV inh -81.8*, LASV entry inh inconclusive, Marburg entry inh inconclusive and FMDV inh 14.1µM*.
